Screening data from PubChem BioAssay.
Dicer processing: inhibitors of Dicer pre-microRNA processing, primary screen, biochemical, cat-ELCCA, chemiluminescence; cat-ELCCA pre-miR-21 Dicer processing; stronger effect = higher value; 47,000 tested, 6% active; Endoribonuclease Dicer (Homo sapiens), Q9UPY3; AID 1347074, 2019; z-score at 25 µM; in the data active means z-score above about 3, passing the limit was not always enough;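 further: plate controls were vehicle for no effect and no enzyme for full effect; higher signal means more uncleaved substrate so more Dicer inhibition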
* marks the source's active call; other numbers are inactive results. This excerpt belongs to a sample that is enriched for hits.

Results for FC(F)(F)c1ccc(Oc2ccc(-c3nc(-c4ccc(Cl)s4)cs3)cc2)nc1 ?
Dicer processing: 1.1

Results for CCOc1cc(C2C3=C(CC(C)(C)CC3=O)NC3=C2C(=O)CC(C)(C)C3)ccc1OC ?
Dicer processing: -0.91

What do the screens show for `CC(C)COC(=O)C(C)Oc1ccc2c(=O)c(Oc3ccccc3Cl)coc2c1` (centres undefined)?
Dicer processing: 0.24

How did Cn1cnc([N+](=O)[O-])c1Sc1cccs1 do in these assays?
Dicer processing: -5.6

How did Cc1cccc(-c2nnc(-c3ccccc3)o2)c1 do in these assays?
Dicer processing: 2.6

How did CCOC(=O)[C@H](CCCN=C(N)N)NC(=O)c1ccccc1 do in these assays?
Dicer processing: 4.8*

How did Cc1occc1C(=O)NCCCn1ccnc1 do in these assays?
Dicer processing: 0.49

How did COc1cccc2c1NC(c1cccc(Br)c1)C1CC=CC21 (centres undefined) do in these assays?
Dicer processing: 2

How did Cc1c(NS(=O)(=O)c2cn(C)cn2)c(=O)n(-c2ccccc2)n1C do in these assays?
Dicer processing: 6*

How did CC1=C(C(=O)OCCc2ccccc2)C(c2ccc(C)s2)C2=C(CC(C)(C)CC2=O)N1 (centres undefined) do in these assays?
Dicer processing: -0.16

Results for S=C(NCCn1ccnc1)Nc1ccc(Cl)cc1 ?
Dicer processing: 0.86

What do the screens show for `O=C(Oc1nsnc1N1CCOCC1)N1CCOCC1`?
Dicer processing: 3.1*

What do the screens show for `CC(=O)c1ccc(OCc2ccccc2)c(C)c1OC(=O)c1ccc(Cl)c(Cl)c1`?
Dicer processing: -2.2

Results for Cc1ccc(-c2nc(N)sc2C)cc1Cl ?
Dicer processing: -1.9

What do the screens show for `Cc1ccc2cc(NC(=O)c3nccnc3C(=O)O)ccc2n1`?
Dicer processing: -0.64

Results for CCCCOc1ccccc1C1C(C(=O)OCC)=C(C)NC2=C1C(=O)CC(C)(C)C2 (centres undefined) ?
Dicer processing: -0.77

Results for CN(/N=C/c1ccccc1)c1ncc(C(F)(F)F)cc1Cl ?
Dicer processing: 1.3

How did CCCN1C(=O)C(O)(CC(=O)c2c(C)coc2C)c2ccccc21 (centres undefined) do in these assays?
Dicer processing: 0.41

How did COC(=O)c1ccc(C2/C(=C(/O)c3ccc(C)cc3)C(=O)C(=O)N2c2cccnc2)cc1 (centres undefined) do in these assays?
Dicer processing: 9

What do the screens show for `CCN1C(=O)C2(/C(=C(/O)c3ccc(C)cc3)C(=O)C(=O)N2CCCOC)c2ccccc21` (centres undefined)?
Dicer processing: 3.3*

How did CCOC(=O)C(O)(NC(=O)c1ccccc1C)C(F)(F)F (centres undefined) do in these assays?
Dicer processing: 2.6

How did COc1ccc(Br)cc1/C=N/Nc1nccc(C(F)(F)F)n1 do in these assays?
Dicer processing: 1.1

What do the screens show for `CC1CCCN(S(=O)(=O)c2cc(Cl)c(Cl)cc2Cl)C1` (centres undefined)?
Dicer processing: -0.41

How did Cc1ccc(S(=O)(=O)n2nc(C)cc2C)cc1 do in these assays?
Dicer processing: 0.88

What do the screens show for `N#Cc1c(NC(=O)COc2ccc(Cl)cc2)sc2c1CCCC2`?
Dicer processing: -0.23

Results for CCOC(=O)c1ccc2c(c1)C1C=CCC1C(c1ccc(Br)cc1)N2 (centres undefined) ?
Dicer processing: 5.6*

How did C=CCn1c(SCC(=O)Nc2ccc3c(c2)OCCO3)nc2sc3c(c2c1=O)CCC3 do in these assays?
Dicer processing: -1.3

Results for Cc1cccc(C)c1Nc1nc2c(C)cc(C)c(C)c2s1 ?
Dicer processing: 4.2*

How did Cc1cc(O)ccc1Nc1nc(-c2cccnc2)cs1 do in these assays?
Dicer processing: 1.9

How did CCCCCc1ccc(C(=O)NC(=S)Nc2c(C(=O)OCC)cnn2C)cc1 do in these assays?
Dicer processing: -3

Results for COc1ccc(C2CC(c3ccc(C(C)C)cc3)n3nc(N)nc3N2)cc1 (centres undefined) ?
Dicer processing: -1.2

Results for CC1C/C(=N\Nc2ccc(Br)cc2)c2cc(Cl)ccc2S1 (centres undefined) ?
Dicer processing: 3.2*

What do the screens show for `Cc1ccc(C2CC(C(F)(F)F)n3ncc(C(=O)N(C)Cc4c(C)nn(C)c4C)c3N2)cc1` (centres undefined)?
Dicer processing: -0.67

What do the screens show for `Cn1nccc1NS(=O)(=O)c1ccc(NS(=O)(=O)c2ccc(C(F)(F)F)cc2)cc1`?
Dicer processing: -1.3

Results for CCc1nnc(NC(=O)COc2ccc(Br)cc2)s1 ?
Dicer processing: 1.1

Results for CCc1ccc(-c2nnc(-c3ccc(Cl)cc3)o2)cc1 ?
Dicer processing: 3.3*

Results for NC(=O)c1ccc(-c2ccc(C(N)=O)cc2)cc1 ?
Dicer processing: -1.6

What do the screens show for `O=C(NC(Sc1ncccn1)C(=O)c1ccccc1)c1ccccc1` (centres undefined)?
Dicer processing: -0.62

Results for Cc1cc(=O)oc2cc(O)ccc12 ?
Dicer processing: 0.16

How did CC(C)(C)NC(=O)Nc1ccc2ccccc2c1 do in these assays?
Dicer processing: 1.1

What do the screens show for `CCc1cc2c(=O)c(-c3nc4ccccc4[nH]3)coc2c(CN(CC)CC)c1O`?
Dicer processing: 0.96

How did COc1ccc(O)c(C2=NN3C(C2)c2cccc(OC)c2OC3c2cccc(OC)c2OC)c1 (centres undefined) do in these assays?
Dicer processing: 2.1

How did CC(C)N(Cc1ccccc1)S(=O)(=O)c1ccc(-c2ccccn2)s1 do in these assays?
Dicer processing: 0.01

How did CCOC(=O)CC(=O)CSc1nc(C)c(C)c(C)c1C#N do in these assays?
Dicer processing: 0.68

Results for Cn1nc(-c2ccc(Cl)cc2)cc1NC(=O)Nc1ccc(OCc2ccccc2)cc1 ?
Dicer processing: -0.67

What do the screens show for `CCCc1c(NC(=O)Nc2ccc(F)cc2)cnn1-c1ccccc1`?
Dicer processing: -1.5

What do the screens show for `CCOC(=O)c1cnc(-c2cccs2)nc1Nc1ccc(C)cc1`?
Dicer processing: -1.3

How did O=c1sn(-c2ccc(F)c(Cl)c2)c(=O)n1C1Cc2ccccc2C1 do in these assays?
Dicer processing: 0.96

Results for COC(=O)c1sc(NC(C)=O)nc1C ?
Dicer processing: -0.11

What do the screens show for `Cc1ccc(N2C(=O)C3C4c5ccccc5C(C(=O)O)(c5ccccc54)C3C2=O)c(Br)c1` (centres undefined)?
Dicer processing: -0.81

What do the screens show for `COc1ccc(C2C(C(=O)c3cc4ccccc4o3)=C(O)C(=O)N2c2nccs2)cc1` (centres undefined)?
Dicer processing: 0.91

Results for O=C(Oc1ccc2cc(Br)ccc2c1)c1ccco1 ?
Dicer processing: 5.8*

Results for CCOC(=O)c1ccc(N2C(=O)CS(=O)(=O)CC2=O)cc1 ?
Dicer processing: 0.51

Results for CCN(CC)CCn1c(NCc2ccc(C)cc2)nc2ccccc21 ?
Dicer processing: 0.08

What do the screens show for `Nc1[nH]c(=S)[nH]c(=O)c1C(c1ccccc1Cl)c1c(N)[nH]c(=S)[nH]c1=O`?
Dicer processing: -1.3

What do the screens show for `O=C(Nc1cc(-c2cccs2)nn1-c1ccc(F)cc1)C1CCC1`?
Dicer processing: -1.3

Results for CCOC(=O)Cc1nc2ccccc2o1 ?
Dicer processing: 2

How did CCc1nnc2sc(-c3cc(C)nc4ccccc34)nn12 do in these assays?
Dicer processing: -1.1

How did Cc1cc(Cc2cccs2)c(=O)[nH]n1 do in these assays?
Dicer processing: 1.4

Results for Cc1cc(-c2csc(=N)n2-c2c(F)cccc2F)ccc1Cl ?
Dicer processing: 0.82

How did CCCOC(=O)C1=C(C)NC2=C(C(=O)CC(c3ccccc3OC)C2)C1c1coc2ccccc2c1=O (centres undefined) do in these assays?
Dicer processing: 6*

What do the screens show for `CCOC(=O)c1sc2nc[nH]c(=O)c2c1C`?
Dicer processing: 4.2*
